Counter-ions that a name gives are not always drawn.
These molecules were tested on Danio rerio larvae (5 dpf) (assay: habituation (activity change first vs second 5 min of 1-s interval sound, period 17) minus DMSO control (percentage points); higher = larger habituation measure than DMSO larvae). Settings: 10 µM; exposure time: 3 h pre-incubation + 3 h imaging.
Protocol: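 Wild-type 5 dpf zebrafish larvae (n=48 per drug, 96-well plates, 28.5 °C) were exposed to Tocris FDA-approved library compounds at 10 µM (0.1% DMSO) for 3 h before and 3 h during imaging. Images were taken every 6 s during visual (moving coloured lines) and acoustic stimuli, and larvae were tracked with the DeepLabCut-based Z-LaP Tracker. Each behavioural measure is the treated-group mean minus the DMSO vehicle control mean (n=844), in percentage points. This mapping covers compounds with 4-character plate codes.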
Work on `CC(C)C(=O)OCC(=O)[C@@]12O[C@H](C3CCCCC3)O[C@@H]1C[C@H]1[C@@H]3CCC4=CC(=O)C=C[C@]4(C)[C@H]3[C@@H](O)C[C@@]12C` [Ciclesonide] yielded a habituation of 0.71. For `CC(=O)Oc1ccccc1C(=O)O` [Aspirin], the habituation was -4.51. For `CCCCCCCCc1ccc(CCC(N)(CO)CO)cc1`, the habituation was -0.454. With `CCOc1nc2cccc(C(=O)O)c2n1Cc1ccc(-c2ccccc2-c2nnn[nH]2)cc1` [Candesartan] the habituation was 5.98. Work on `Nc1ncn([C@@H]2O[C@H](CO)[C@@H](O)[C@H]2O)c(=O)n1` [5-Azacytidine] yielded a habituation of 0.429. For `O=c1[nH]c(=O)n([C@H]2C[C@H](O)[C@@H](CO)O2)cc1C(F)(F)F` [Trifluorothymidine], the habituation was 6.83. `CCOC(=O)[C@H](CCc1ccccc1)N[C@H]1CCc2ccccc2N(CC(=O)O)C1=O` [Benazepril hydrochloride] gave a habituation of 1.78. In the case of `CCCCC(=O)N(Cc1ccc(-c2ccccc2-c2nnn[nH]2)cc1)[C@H](C(=O)O)C(C)C` [Valsartan], the habituation is reported as 2.48. `COCCCOc1cc(C[C@@H](C[C@H](N)[C@@H](O)C[C@H](C(=O)NCC(C)(C)C(N)=O)C(C)C)C(C)C)ccc1OC` [Aliskiren hemifumarate] was tested, and the habituation was 8.44. `O=C(O)c1cc(/N=N/c2ccc(S(=O)(=O)Nc3ccccn3)cc2)ccc1O` [Sulfasalazine] was tested, and the habituation was 1.27. `CC(=O)O[C@]1(C(C)=O)CC[C@H]2[C@@H]3C=C(C)C4=CC(=O)CC[C@]4(C)[C@H]3CC[C@@]21C` [Megestrol Acetate] was tested, and the habituation was -3.62. For `CN1CCC[C@@H]1Cc1c[nH]c2ccc(CCS(=O)(=O)c3ccccc3)cc12` [Eletriptan hydrobromide], the habituation was 7.41. Work on `Nc1nc(F)nc2c1ncn2[C@@H]1O[C@H](CO)[C@@H](O)[C@@H]1O` [Fludarabine] yielded a habituation of -0.666. Molecule `CC(C)N(CCCCOCC(=O)NS(C)(=O)=O)c1cnc(-c2ccccc2)c(-c2ccccc2)n1` [Selexipag] has a habituation of -0.762. Molecule `CC(CCc1ccc(O)cc1)NCCc1ccc(O)c(O)c1` (stereo not given) [Dobutamine hydrochloride] has a habituation of 3.31. Molecule `COc1ccc([C@@H]2Sc3ccccc3N(CCN(C)C)C(=O)[C@@H]2OC(C)=O)cc1` [Diltiazem hydrochloride] has a habituation of -0.219. In the case of `CC1=Nc2ccc(Cl)cc2S(=O)(=O)N1` [Diazoxide], the habituation is reported as 8.87. Molecule `CC(C)(C(=O)c1cccnc1)c1cccnc1` [Metyrapone] has a habituation of 0.481. For `Cc1ccc(N(CC2=NCCN2)c2cccc(O)c2)cc1` [Phentolamine Mesylate], the habituation was 8.8. `Clc1ccc(COC(Cn2ccnc2)c2ccc(Cl)cc2Cl)c(Cl)c1` (stereo not given) [Miconazole nitrate] was tested, and the habituation was -11.4. Work on `COc1ccc(Cl)cc1C(=O)NCCc1ccc(S(=O)(=O)NC(=O)NC2CCCCC2)cc1` [Glibenclamide] yielded a habituation of 0.59. Work on `CCc1c2c(nc3ccc(OC(=O)N4CCC(N5CCCCC5)CC4)cc13)-c1cc3c(c(=O)n1C2)COC(=O)[C@]3(O)CC` yielded a habituation of 9.09. Molecule `CC(=O)O[C@H]1C(=O)[C@@]2(C)[C@H]([C@H](OC(=O)c3ccccc3)[C@]3(O)C[C@H](OC(=O)[C@H](O)[C@@H](NC(=O)c4ccccc4)c4ccccc4)C(C)=C1C3(C)C)[C@]1(OC(C)=O)CO[C@@H]1C[C@@H]2O` [Taxol] has a habituation of -3.28. Molecule `CN1CCC[C@@H]1CCO[C@](C)(c1ccccc1)c1ccc(Cl)cc1` [Clemastine fumarate] has a habituation of -6.62. Molecule `CCOC(=O)[C@H](CCc1ccccc1)N[C@@H](C)C(=O)N1[C@H](C(=O)O)C[C@@H]2CCC[C@@H]21` [Ramipril] has a habituation of 0.42. `CC1(C)O[C@@H]2[C@@H](CO[C@@]3(COS(N)(=O)=O)OC(C)(C)O[C@@H]23)O1` [Topiramate] was tested, and the habituation was -1.06. Molecule `CCOc1cc(CC(=O)N[C@@H](CC(C)C)c2ccccc2N2CCCCC2)ccc1C(=O)O` [Repaglinide] has a habituation of -7.53. `CCCCC1=NC2(CCCC2)C(=O)N1Cc1ccc(-c2ccccc2-c2nnn[nH]2)cc1` [Irbesartan] gave a habituation of -1.18. With `OCCOCCN1CCN(C2=Nc3ccccc3Sc3ccccc32)CC1` [Quetiapine hemifumarate] the habituation was -4.22. `CC1CNc2c(cccc2S(=O)(=O)N[C@@H](CCCNC(=N)N)C(=O)N2CC[C@@H](C)C[C@@H]2C(=O)O)C1` (stereo not given in full) [Argatroban] gave a habituation of -0.107. `Cc1nc(Nc2ncc(C(=O)Nc3c(C)cccc3Cl)s2)cc(N2CCN(CCO)CC2)n1` [Dasatinib] showed a habituation of -0.804. `N#Cc1ccc(C(c2ccc(C#N)cc2)n2cncn2)cc1` [Letrozole] showed a habituation of 3.66. Molecule `CCN(Cc1ccncc1)C(=O)C(CO)c1ccccc1` (stereo not given) [Tropicamide] has a habituation of 2.39. Molecule `CN/C(=N\CCSCc1nc[nH]c1C)NC#N` [Cimetidine] has a habituation of 5.23. `Brc1c(NC2=NCCN2)ccc2nccnc12` was tested, and the habituation was -6.57. `Nc1nc(Cl)nc2c1ncn2[C@@H]1O[C@H](CO)[C@@H](O)[C@@H]1F` [Clofarabine] was tested, and the habituation was -1.06. `NS(=O)(=O)c1cc(C(=O)O)c(NCc2ccco2)cc1Cl` [Furosemide] was tested, and the habituation was 2.23. `Cc1ccc(-c2cc(C(F)(F)F)nn2-c2ccc(S(N)(=O)=O)cc2)cc1` [Celecoxib] showed a habituation of -9.16. In the case of `CN1CCN(CCCN2c3ccccc3Sc3ccc(Cl)cc32)CC1` [Prochlorperazine dimaleate], the habituation is reported as -8.1. With `CC(C)(C#N)c1cc(Cn2cncn2)cc(C(C)(C)C#N)c1` [Anastrozole] the habituation was 6.46.
